Data on 40 compounds can be found in PubChem BioAssay (EPA / NIEHS).

Several values for one entry are separate records, joined by “and”; a condition that tells them apart may be missing. Equal entries are not always repeated. Activity calls are given as the source filed them. Rule for the calls: active = hit-call score of the fitted dose curve at least 0.9, where 1 is the maximum; inactive = score below 0.9.

Read-out in the experiment: Urokinase-type plasminogen activator receptor (uPAR), PLAUR (gene 5329)
The experiment can be described thus: BSK_BE3C_uPAR: BioMAP Diversity Plus: BE3C Assay for Urokinase-type plasminogen activator receptor (uPAR) Biomarker Activity (AID 2283039).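 For outcome: cells exposed to compound for one day before measurement.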 To be noted: primary human bronchial epithelial cells; actives raise or lower the signal. The procedure: BSK_BE3C is a cell-based, multiplexed-readout assay that uses bronchial epithelial cell, a human lung primary cell, with measurements taken at 24 hours after chemical dosing in a 96-well plate.BSK_BE3CAR is an assay component measured in the BSK_BE3C assay. It measures uPAR antibody related to regulation of gene expression using ELISA technology.Data from the assay component BSK_BE3CAR was analyzed into 1 assay endpoint. This assay endpoint, BSK_BE3CAR, was analyzed with bidirectional fitting relative to DMSO as the negative control and baseline of activity. Using a type of binding reporter, gain or loss-of-signal activity can be used to understand changes in the signaling as they relate to the gene PLAUR. Furthermore, this assay endpoint can be referred to as a primary readout, because this assay has produced multiple assay endpoints where this one serves a signaling function. To generalize the intended target to other relatable targets, this assay endpoint is annotated to the cytokine intended target family, where the subfamily is plasmogen activator.
The levels of cell surface (or secreted, indicated by the prefix "s") biomarker endpoints were measured by ELISA. Overt cytotoxicity to cells in confluent adherent cultures (all systems other than the BT system) was assessed by measuring total protein levels using sulforhodamine B (SRB) staining in parallel cultures at the time of biomarker measurements, indicated as SRB endpoints. For proliferation assays for adherent cell types, individual cell types are cultured at sub-confluence and relative cell numbers quantified by SRB staining at time points optimized for each system (48 h: 3C and CASM3C systems; 72 h: BT and HDF3CGF systems; 96 h: SAg system). SRB was performed by staining cells with 0.1% SRB after fixation with 10% TCA and reading wells at 560 nm.Viability and proliferation of PBMC (T cells) was quantified by Alamar Blue reduction for the SAg and BT systems. For PBMC viability (referred to as PBMC Cytotoxicity within the assay endpoint names), cells were plated (75,000/well in a 96-well plate) and then chemical samples added for 1 h before addition of activators, SEB and TSST-1 (20 ng/mL final concentration each). Cells were incubated for 90 h. Then, Alamar Blue (20 uL/well) (Invitrogen, Cat DAL1100) was added for 6 h, and the plates were read with a fluorescence microplate reader at 546/580 nm (excitation/emission). For PBMC proliferation, cells were plated and activated as above but incubated for only 16 h prior to addition of Alamar Blue. Plates were read after 6 h.
In general, AC50 refers to the concentration at which the activity in the assay is half-maximal. For the compound `CCCOCC(=Nc1ccc(Cl)cc1C(F)(F)F)n1ccnc1`, the AC50 was 32.8 µM (active).
As for `CCOP(=S)(Oc1cnc(C(C)(C)C)nc1)OC(C)C` (stereo not given), the outcome was inactive.
`Cc1nn(-c2cc(NS(C)(=O)=O)c(Cl)cc2Cl)c(=O)n1C(F)F`: the outcome was inactive.
The same measure, in the same setting: the same measure for `CCCSP(=O)(OCC)Oc1ccc(Br)cc1Cl` (stereo not given): “inactive”.
`CCCOc1nn(C(=O)NS(=O)(=O)c2ccccc2C(=O)OC)c(=O)n1C`: the AC50 is 1.32 µM (active).
Take `Nc1c(Cl)cc([N+](=O)[O-])cc1Cl`: the outcome was inactive.
The same measure, in the same setting: the same measure for `COc1ccc(C(=CC(=O)N2CCOCC2)c2ccc(Cl)cc2)cc1OC`: “inactive”; for `CC(C)=CC1C(C(=O)OCN2C(=O)C3=C(CCCC3)C2=O)C1(C)C` (stereo not given): “inactive”; for `CN1COCN(Cc2cnc(Cl)s2)C1=N[N+](=O)[O-]`: “inactive”.
As for `CC(C)[C@H](C(=O)O[C@H](C#N)c1cccc(Oc2ccccc2)c1)c1ccc(Cl)cc1`, the AC50 is 5.23 µM (active).
With `COP(=O)(OC)OC(Br)C(Cl)(Cl)Br` (stereo not given), the AC50 was 36.6 µM (active).
As for `CCCCN(CC)c1c([N+](=O)[O-])cc(C(F)(F)F)cc1[N+](=O)[O-]`, the result was inactive.
Turning to `CCOP(=S)(OCC)Oc1ccc2c(C)c(Cl)c(=O)oc2c1`, the outcome was inactive.
Same read-out and setting: the same measure for `O=c1ccc(=O)[nH][nH]1`: “inactive”; for `CCOP(=O)(SC(C)CC)N1CCSC1=O` (stereo not given): “inactive”.
The same measure, in the same setting: in the case of `CNC(=O)ON=C(C)SC` it was “inactive”; in that of `C#CCC1=C(C)C(OC(=O)C2C(C=C(C)C)C2(C)C)CC1=O` (stereo not given), “inactive”.
For `CC[C@H](C)[C@H]1O[C@]2(C=C[C@@H]1C)C[C@@H]1C[C@@H](C/C=C(\C)[C@@H](O[C@H]3C[C@H](OC)[C@@H](O[C@H]4C[C@H](OC)[C@@H](NC)[C@H](C)O4)[C@H](C)O3)[C@@H](C)/C=C/C=C3\CO[C@@H]4[C@H](O)C(C)=C[C@@H](C(=O)O1)[C@]34O)O2`, the AC50 is 5.78 µM (active).
In the case of `CCOC(=O)COc1cc(-c2nn(C)c(OC(F)F)c2Cl)c(F)cc1Cl`, the outcome was inactive.
Same read-out and setting: the same measure for `Cc1cc(C2CC2)nc(Nc2ccccc2)n1`: “inactive”; for `CCOP(=S)(OCC)SCCSCC`: “inactive”.
For `CNc1cnn(-c2cccc(C(F)(F)F)c2)c(=O)c1Cl`, the result was inactive.
The same measure, in the same setting: in the case of `COP(=O)(OC)SCn1c(=O)oc2cc(Cl)cnc21` it was “inactive”; in that of `CSC1=N[C@@](C)(c2ccccc2)C(=O)N1Nc1ccccc1`, “inactive”.
Same read-out and setting: in the case of `CN(C)C(=O)Nc1cccc(C(F)(F)F)c1` it was “inactive”; in that of `CC(C1CC1)C(O)(Cn1cncn1)c1ccc(Cl)cc1` (stereo not given), “inactive”.
On the same count and under the same terms, the same measure for `CNC(=O)Oc1cccc2c1OC(C)(C)O2`: “inactive”; for `CC1(C(=O)Nc2ccc(O)c(Cl)c2Cl)CCCCC1`: “inactive”; for `C[Si](Cn1cncn1)(c1ccc(F)cc1)c1ccc(F)cc1`: “inactive”.
For the compound `CCOC(=O)CC(SP(=O)(OC)OC)C(=O)OCC` (stereo not given), the result was inactive.
On the same count and under the same terms, the same measure for `CC(Oc1cccc(Cl)c1)C(=O)O` (stereo not given): “inactive”.
Same read-out and setting: the same measure for `C#CC(C)(C)NC(=O)c1cc(Cl)cc(Cl)c1`: “inactive”; for `CCOP(=O)(OCC)Oc1cc(C)nc(C(C)C)n1`: “inactive”.
Regarding `C=C(C)[C@H]1Cc2c(ccc3c2O[C@@H]2COc4cc(OC)c(OC)cc4[C@@H]2C3=O)O1`, the outcome was inactive.
For `Nc1nc(N)nc(NC2CC2)n1`, the result was inactive.
Same read-out and setting: the same measure for `CNC(=O)ON=C(SC)C(=O)N(C)C`: “inactive”; for `CCNc1nc(Cl)nc(NC(C)(C)C#N)n1`: “inactive”.
Turning to `Cc1ccn2nc(S(=O)(=O)Nc3c(F)cccc3F)nc2n1`, the result was inactive.
On the same count and under the same terms, in the case of `N#CSCSC#N` it was “inactive”.
Regarding `O=[N+]([O-])c1cc(C(F)(F)F)c(Cl)c([N+](=O)[O-])c1Nc1ncc(C(F)(F)F)cc1Cl`, the AC50 was 7.71 µM (active) and 8.37 µM (active).
